Assay results published in PubChem BioAssay (EPA / NIEHS).
Results filed as inconclusive are left out. Activity calls are given as the source filed them. The calls were made as follows: active = hit-call score of the fitted dose curve at least 0.9, where 1 is the maximum; inconclusive = response in the unintended direction; inactive = score below 0.9.

Target: Serine/threonine-protein phosphatase PP1-alpha catalytic subunit (Homo sapiens) (UniProt P62136)
Experiment: NVS_ENZ_hPPP1CA: NovaScreen (NVS) Enzymatic Assay for human Protein Phosphatase 1 Aatalytic subunit Alpha (PPP1CA) (AID 2283200)
Summary of the method: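 Recombinant enzyme activity read by fluorescence with electrophoretic mobility shift separating substrate from product, 1.33 h after dosing; loss of signal vs DMSO baseline. Primary screen in duplicate at 25 uM; actives retested in concentration-response up to 50 uM.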

Row | SMILES | outcome | AC50
1 | CCNC(=O)NC(=O)C(C#N)=NOC | inactive | 
2 | CC(C)NC(=O)N1CC(=O)N(c2cc(Cl)cc(Cl)c2)C1=O | inactive | 
3 | O=P(O)(O)CCCl |  | 9.89 µM (active)

Target: human Protein Tyrosine Phosphatase Non-receptor Type 1 (PTPN1), PTPN1 (gene 5770) (UniProt P18031)
Experiment: NVS_ENZ_hPTPN1: NovaScreen (NVS) Enzymatic Assay for human Protein Tyrosine Phosphatase Non-receptor Type 1 (PTPN1) (AID 2283201)
Summary of the method: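 Cell-free fluorogenic-substrate activity assay on recombinant enzyme, read 1.33 h after dosing by fluorescence and electrophoretic mobility shift; loss of signal vs DMSO baseline. Primary screen in duplicate at 25 uM, hits then run in concentration-response up to 50 uM.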

Row | SMILES | outcome
4 | CC(C)N1C(=O)N(c2ccccc2)CSC1=NC(C)(C)C | inactive
5 | N#Cc1c[nH]cc1-c1cccc2c1OC(F)(F)O2 | inactive
6 | Nc1cnn(-c2ccccc2)c(=O)c1Cl | inactive
7 | CN=C=S | inactive
8 | CCOc1nc(F)cc2nc(S(=O)(=O)Nc3c(Cl)cccc3Cl)nn12 | inactive
9 | CCCC(=NOCC)C1=C(O)CC(CC(C)SCC)CC1=O (centres undefined) | inactive
10 | Nc1c(Cl)c(Cl)nc(C(=O)O)c1Cl | inactive

Target: human Phosphatase and Tensin Homolog (PTEN), PTEN (gene 5728) (UniProt P60484)
Experiment: NVS_ENZ_hPTEN: NovaScreen (NVS) Enzymatic Assay for human Phosphatase and Tensin Homolog (PTEN) (AID 2283203)
Summary of the method: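 Cell-free recombinant human PTEN with fluorescent substrate; product separated by electrophoretic mobility shift and read by fluorescence 1 h after dosing. Primary screen in duplicate at 25 uM, actives followed in concentration series versus DMSO.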

Row | SMILES | AC50 | outcome
11 | CCOc1nc(F)cc2nc(S(=O)(=O)Nc3c(Cl)cccc3Cl)nn12 | 29.9 µM (active) | 
12 | N#CN=C1SCCN1Cc1ccc(Cl)nc1 |  | inactive
13 | CCCC(=NOCC)C1=C(O)CC(CC(C)SCC)CC1=O (centres undefined) | 18.2 µM (active) | 
14 | O=C1C2CC=CCC2C(=O)N1SC(Cl)(Cl)Cl (centres undefined) | 23 µM (active) | 

Target: Tyrosine-protein phosphatase non-receptor type 14 (Homo sapiens) (UniProt Q15678)
Experiment: NVS_ENZ_hPTPN14: NovaScreen (NVS) Enzymatic Assay for human Protein Tyrosine Phosphatase Non-receptor Type 14 (PTPN14) (AID 2283206)
Summary of the method: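 Cell-free recombinant human PTPN14 with fluorescent substrate, read 0.5 h after dosing by fluorescence and electrophoretic mobility shift separating substrate from product. Primary screen at 25 uM in duplicate; hits run to 50 uM maximum; loss of signal versus DMSO.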

Chain of Tyrosine-protein phosphatase non-receptor type 14 (Homo sapiens) (Q15678 whole entry, looked up): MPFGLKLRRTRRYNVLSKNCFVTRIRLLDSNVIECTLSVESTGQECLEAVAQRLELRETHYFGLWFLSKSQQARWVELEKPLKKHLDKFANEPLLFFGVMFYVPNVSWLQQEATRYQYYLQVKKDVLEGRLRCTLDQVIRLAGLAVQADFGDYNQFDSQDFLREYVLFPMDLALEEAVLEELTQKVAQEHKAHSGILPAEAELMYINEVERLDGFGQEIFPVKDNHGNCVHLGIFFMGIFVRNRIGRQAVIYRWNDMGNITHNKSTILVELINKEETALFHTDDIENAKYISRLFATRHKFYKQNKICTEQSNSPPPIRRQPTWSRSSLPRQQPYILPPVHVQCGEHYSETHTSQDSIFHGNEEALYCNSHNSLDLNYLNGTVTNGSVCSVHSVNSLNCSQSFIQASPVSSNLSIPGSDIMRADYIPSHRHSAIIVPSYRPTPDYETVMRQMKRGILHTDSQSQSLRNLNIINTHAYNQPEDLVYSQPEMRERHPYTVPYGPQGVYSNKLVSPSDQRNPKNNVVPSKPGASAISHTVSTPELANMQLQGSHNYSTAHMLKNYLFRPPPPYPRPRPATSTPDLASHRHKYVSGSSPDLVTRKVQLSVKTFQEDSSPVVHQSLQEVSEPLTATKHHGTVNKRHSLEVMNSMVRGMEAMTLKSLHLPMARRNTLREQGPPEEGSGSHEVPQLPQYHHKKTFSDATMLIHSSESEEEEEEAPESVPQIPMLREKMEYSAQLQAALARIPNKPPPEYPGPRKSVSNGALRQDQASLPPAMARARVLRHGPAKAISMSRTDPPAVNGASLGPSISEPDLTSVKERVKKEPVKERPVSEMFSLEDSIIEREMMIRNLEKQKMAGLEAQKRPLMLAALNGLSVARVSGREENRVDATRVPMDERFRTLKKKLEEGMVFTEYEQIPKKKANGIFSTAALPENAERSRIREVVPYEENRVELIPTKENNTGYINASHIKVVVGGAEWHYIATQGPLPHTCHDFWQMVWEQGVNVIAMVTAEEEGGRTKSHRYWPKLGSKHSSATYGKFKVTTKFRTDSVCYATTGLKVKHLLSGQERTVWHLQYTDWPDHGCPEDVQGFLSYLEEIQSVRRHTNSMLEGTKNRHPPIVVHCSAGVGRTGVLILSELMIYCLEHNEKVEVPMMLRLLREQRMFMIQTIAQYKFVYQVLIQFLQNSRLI

Row | SMILES | outcome
15 | COP(=S)(OC)Oc1ccc([N+](=O)[O-])c(C)c1 | inactive
16 | CCOP(=O)(OCC)Oc1nc(Cl)c(Cl)cc1Cl | inactive
17 | O=C1C2CC=CCC2C(=O)N1SC(Cl)(Cl)Cl (centres undefined) | inactive
18 | COP(=S)(OC)SCn1nnc2ccccc2c1=O | inactive
19 | CS(=O)(=O)c1cc(C(F)(F)F)ccc1C(=O)c1cnoc1C1CC1 | inactive

Target: human Protein Tyrosine Phosphatase Non-receptor Type 2 (PTPN2), PTPN2 (gene 5771) (UniProt P17706)
Experiment: NVS_ENZ_hPTPN2: NovaScreen (NVS) Enzymatic Assay for human Protein Tyrosine Phosphatase Non-receptor Type 2 (PTPN2) (AID 2283207)
Summary of the method: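 Cell-free recombinant enzyme with fluorescent substrate, product separated by electrophoretic mobility shift; read 1 h after dosing. Primary screen single concentration (25 uM) in duplicate; actives followed in concentration series; loss of signal versus DMSO.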

Row | SMILES | outcome | AC50
20 | CCN(CC)C(=O)C(C)Oc1cccc2ccccc12 (centres undefined) | inactive | 
21 | CCOC(=O)C(C)OC(=O)c1cc(Oc2ccc(C(F)(F)F)cc2Cl)ccc1[N+](=O)[O-] (centres undefined) | inactive | 
22 | N#CN=C1SCCN1Cc1ccc(Cl)nc1 | inactive | 
23 | CCCC(=NOCC)C1=C(O)CC(CC(C)SCC)CC1=O (centres undefined) | inactive | 
24 | O=C1C2CC=CCC2C(=O)N1SC(Cl)(Cl)Cl (centres undefined) |  | 46.9 µM (active)
25 | CN/C(=N\[N+](=O)[O-])NCc1cnc(Cl)s1 | inactive | 

Target: human Protein Tyrosine Phosphatase Receptor Type B (PTPRB), PTPRB (gene 5787) (UniProt P23467)
Experiment: NVS_ENZ_hPTPRB: NovaScreen (NVS) Enzymatic Assay for human Protein Tyrosine Phosphatase Receptor Type B (PTPRB) (AID 2283211)
Summary of the method: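 Recombinant human PTPRB with a fluorescent substrate, product separated by electrophoretic mobility shift; read 1 h after dosing. Primary screen in duplicate at 25 uM; actives then retested in concentration series; loss of signal versus DMSO.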

Row | SMILES | outcome
26 | N#Cc1c(Cl)cccc1Cl | inactive
27 | CCCC(=NOCC)C1=C(O)CC(CC(C)SCC)CC1=O (centres undefined) | inactive
28 | O=c1n(Cl)c(=O)n(Cl)c(=O)n1Cl | inactive

Target: human Protein Tyrosine Phosphatase Receptor Type F (PTPRF), PTPRF (gene 5792) (UniProt P10586)
Experiment: NVS_ENZ_hPTPRF: NovaScreen (NVS) Enzymatic Assay for human Protein Tyrosine Phosphatase Receptor Type F (PTPRF) (AID 2283213)
Summary of the method: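 Cell-free fluorescence enzyme assay with recombinant protein and substrate; product separated by electrophoretic mobility shift. Read 1 h after dosing, single 25 uM duplicate screen, then concentration-response up to 50 uM; loss of signal vs DMSO.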

Chain of human Protein Tyrosine Phosphatase Receptor Type F (PTPRF), PTPRF (gene 5792) (P10586 whole entry, looked up): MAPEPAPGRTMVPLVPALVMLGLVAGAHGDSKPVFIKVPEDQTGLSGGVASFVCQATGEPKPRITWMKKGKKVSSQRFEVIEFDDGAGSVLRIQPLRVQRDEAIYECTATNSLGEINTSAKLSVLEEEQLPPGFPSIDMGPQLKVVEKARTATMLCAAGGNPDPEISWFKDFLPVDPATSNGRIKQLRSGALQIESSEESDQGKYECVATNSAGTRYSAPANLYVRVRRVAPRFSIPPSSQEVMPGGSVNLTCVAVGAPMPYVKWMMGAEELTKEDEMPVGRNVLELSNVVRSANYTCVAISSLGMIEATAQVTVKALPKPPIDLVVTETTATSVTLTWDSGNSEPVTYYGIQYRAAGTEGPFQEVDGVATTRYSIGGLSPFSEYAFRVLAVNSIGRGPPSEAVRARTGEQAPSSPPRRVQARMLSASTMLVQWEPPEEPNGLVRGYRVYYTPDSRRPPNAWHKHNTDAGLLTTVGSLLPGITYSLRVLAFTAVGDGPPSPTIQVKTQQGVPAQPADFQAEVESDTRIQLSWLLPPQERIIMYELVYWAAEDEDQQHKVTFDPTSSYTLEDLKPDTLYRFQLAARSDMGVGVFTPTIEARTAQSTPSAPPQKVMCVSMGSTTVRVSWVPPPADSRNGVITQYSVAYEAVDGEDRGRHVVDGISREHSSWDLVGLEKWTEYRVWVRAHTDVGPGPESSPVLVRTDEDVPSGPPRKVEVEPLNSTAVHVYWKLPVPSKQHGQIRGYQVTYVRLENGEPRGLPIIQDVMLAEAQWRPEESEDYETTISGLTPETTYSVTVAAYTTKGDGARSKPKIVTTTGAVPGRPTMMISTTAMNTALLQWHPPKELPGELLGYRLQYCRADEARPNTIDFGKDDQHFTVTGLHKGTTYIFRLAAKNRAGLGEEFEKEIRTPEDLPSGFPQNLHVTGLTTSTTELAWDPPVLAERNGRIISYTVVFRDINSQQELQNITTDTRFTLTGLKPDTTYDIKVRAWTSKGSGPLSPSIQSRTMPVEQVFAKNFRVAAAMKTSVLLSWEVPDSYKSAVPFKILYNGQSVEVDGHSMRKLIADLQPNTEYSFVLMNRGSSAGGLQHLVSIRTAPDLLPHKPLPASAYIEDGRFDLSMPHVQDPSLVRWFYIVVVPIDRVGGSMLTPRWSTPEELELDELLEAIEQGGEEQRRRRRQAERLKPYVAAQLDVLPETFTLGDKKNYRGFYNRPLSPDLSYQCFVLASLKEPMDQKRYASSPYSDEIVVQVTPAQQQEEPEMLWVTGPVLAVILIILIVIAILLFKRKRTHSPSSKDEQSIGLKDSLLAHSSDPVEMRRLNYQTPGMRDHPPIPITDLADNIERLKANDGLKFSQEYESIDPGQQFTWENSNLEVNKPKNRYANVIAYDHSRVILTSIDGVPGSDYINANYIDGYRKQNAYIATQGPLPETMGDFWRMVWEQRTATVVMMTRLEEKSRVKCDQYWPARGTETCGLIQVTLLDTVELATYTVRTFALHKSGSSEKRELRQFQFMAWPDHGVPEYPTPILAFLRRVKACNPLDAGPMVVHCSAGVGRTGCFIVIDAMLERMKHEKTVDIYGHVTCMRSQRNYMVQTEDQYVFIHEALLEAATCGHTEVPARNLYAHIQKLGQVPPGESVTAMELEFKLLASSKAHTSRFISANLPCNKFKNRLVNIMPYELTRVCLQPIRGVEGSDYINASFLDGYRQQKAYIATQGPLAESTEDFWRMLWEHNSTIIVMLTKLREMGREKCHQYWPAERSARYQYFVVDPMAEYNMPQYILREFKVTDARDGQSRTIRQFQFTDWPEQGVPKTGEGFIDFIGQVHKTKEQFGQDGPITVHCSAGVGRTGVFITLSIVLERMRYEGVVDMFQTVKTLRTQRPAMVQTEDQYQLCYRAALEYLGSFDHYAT

Row | SMILES | outcome
29 | CN=C=S | inactive
30 | CCOc1nc(F)cc2nc(S(=O)(=O)Nc3c(Cl)cccc3Cl)nn12 | inactive
31 | N#Cc1c(Cl)cccc1Cl | inactive
32 | CCCC(=NOCC)C1=C(O)CC(CC(C)SCC)CC1=O (centres undefined) | inactive
33 | CCC(C)n1c(=O)[nH]c(C)c(Br)c1=O (centres undefined) | inactive
34 | COP(=S)(OC)SCn1nnc2ccccc2c1=O | inactive

Target: human Rho Associated Coiled-coil Containing Protein Kinase 1 (ROCK1), ROCK1 (gene 6093) (UniProt Q13464)
Experiment: NVS_ENZ_hROCK1: NovaScreen (NVS) Enzymatic Assay for human Rho Associated Coiled-coil Containing Protein Kinase 1 (ROCK1) (AID 2283214)
Summary of the method: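 Cell-free recombinant human ROCK1 activity assay; fluorescent substrate and product separated by electrophoretic mobility shift, read 1 h after dosing. Screened in duplicate at 25 uM; loss of signal versus DMSO baseline scored as inhibition.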

Chain of human Rho Associated Coiled-coil Containing Protein Kinase 1 (ROCK1), ROCK1 (gene 6093) (Q13464 whole entry, looked up): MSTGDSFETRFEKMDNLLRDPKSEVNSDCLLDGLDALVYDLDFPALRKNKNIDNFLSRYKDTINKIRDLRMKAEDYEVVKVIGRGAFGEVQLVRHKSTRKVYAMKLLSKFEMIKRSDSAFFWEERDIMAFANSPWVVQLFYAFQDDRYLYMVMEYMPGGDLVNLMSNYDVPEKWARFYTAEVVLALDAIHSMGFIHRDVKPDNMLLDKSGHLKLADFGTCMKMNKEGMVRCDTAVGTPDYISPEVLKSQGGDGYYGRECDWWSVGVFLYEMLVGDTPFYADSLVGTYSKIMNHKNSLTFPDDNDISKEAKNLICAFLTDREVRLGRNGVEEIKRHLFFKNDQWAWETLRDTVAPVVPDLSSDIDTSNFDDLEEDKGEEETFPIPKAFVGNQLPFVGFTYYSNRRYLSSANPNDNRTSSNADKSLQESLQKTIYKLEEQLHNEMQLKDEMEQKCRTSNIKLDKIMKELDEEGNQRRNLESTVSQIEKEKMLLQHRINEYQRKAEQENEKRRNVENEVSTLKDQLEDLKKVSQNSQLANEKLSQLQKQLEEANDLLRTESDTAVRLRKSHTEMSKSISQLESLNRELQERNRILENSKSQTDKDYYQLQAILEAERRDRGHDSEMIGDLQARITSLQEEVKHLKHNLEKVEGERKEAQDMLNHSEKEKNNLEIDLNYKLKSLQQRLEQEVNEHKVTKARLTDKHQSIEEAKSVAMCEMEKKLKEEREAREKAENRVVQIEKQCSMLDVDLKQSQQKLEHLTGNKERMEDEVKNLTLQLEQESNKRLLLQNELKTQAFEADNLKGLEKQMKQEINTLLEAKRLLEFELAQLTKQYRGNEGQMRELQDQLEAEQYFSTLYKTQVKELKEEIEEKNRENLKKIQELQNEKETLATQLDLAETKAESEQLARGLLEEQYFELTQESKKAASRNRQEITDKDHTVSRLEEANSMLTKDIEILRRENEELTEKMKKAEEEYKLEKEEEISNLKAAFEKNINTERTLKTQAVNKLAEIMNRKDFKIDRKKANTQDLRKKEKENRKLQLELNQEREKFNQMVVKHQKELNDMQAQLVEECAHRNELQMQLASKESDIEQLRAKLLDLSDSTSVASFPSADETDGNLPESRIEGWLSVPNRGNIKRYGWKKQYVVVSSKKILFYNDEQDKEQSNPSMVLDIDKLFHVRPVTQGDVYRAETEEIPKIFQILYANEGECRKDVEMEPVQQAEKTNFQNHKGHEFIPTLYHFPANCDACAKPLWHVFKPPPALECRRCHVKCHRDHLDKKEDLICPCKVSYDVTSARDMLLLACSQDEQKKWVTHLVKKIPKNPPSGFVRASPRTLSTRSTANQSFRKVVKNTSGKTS

Row | SMILES | outcome
35 | CCCCOCN(C(=O)CCl)c1c(CC)cccc1CC | inactive
36 | CCOC(=O)C(C)OC(=O)c1cc(Oc2ccc(C(F)(F)F)cc2Cl)ccc1[N+](=O)[O-] (centres undefined) | inactive
37 | CCOP(=S)(OCC)Oc1nc(Cl)n(C(C)C)n1 | inactive

Target: human Raf-1 Proto-Oncogene, serine/threonine Kinase (RAF1), RAF1 (gene 5894) (UniProt P04049)
Experiment: NVS_ENZ_hRAF1: NovaScreen (NVS) Enzymatic Assay for human Raf-1 Proto-Oncogene, serine/threonine Kinase (RAF1) (AID 2283216)
Summary of the method: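 Cell-free recombinant kinase with specific fluorescent substrate, product separated by electrophoretic mobility shift; read 1 h after dosing. Primary screen at 25 uM in duplicate; hits then run in concentration-response up to 50 uM, fitted as loss of signal versus DMSO.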

Chain of human Raf-1 Proto-Oncogene, serine/threonine Kinase (RAF1), RAF1 (gene 5894) (P04049 whole entry, looked up): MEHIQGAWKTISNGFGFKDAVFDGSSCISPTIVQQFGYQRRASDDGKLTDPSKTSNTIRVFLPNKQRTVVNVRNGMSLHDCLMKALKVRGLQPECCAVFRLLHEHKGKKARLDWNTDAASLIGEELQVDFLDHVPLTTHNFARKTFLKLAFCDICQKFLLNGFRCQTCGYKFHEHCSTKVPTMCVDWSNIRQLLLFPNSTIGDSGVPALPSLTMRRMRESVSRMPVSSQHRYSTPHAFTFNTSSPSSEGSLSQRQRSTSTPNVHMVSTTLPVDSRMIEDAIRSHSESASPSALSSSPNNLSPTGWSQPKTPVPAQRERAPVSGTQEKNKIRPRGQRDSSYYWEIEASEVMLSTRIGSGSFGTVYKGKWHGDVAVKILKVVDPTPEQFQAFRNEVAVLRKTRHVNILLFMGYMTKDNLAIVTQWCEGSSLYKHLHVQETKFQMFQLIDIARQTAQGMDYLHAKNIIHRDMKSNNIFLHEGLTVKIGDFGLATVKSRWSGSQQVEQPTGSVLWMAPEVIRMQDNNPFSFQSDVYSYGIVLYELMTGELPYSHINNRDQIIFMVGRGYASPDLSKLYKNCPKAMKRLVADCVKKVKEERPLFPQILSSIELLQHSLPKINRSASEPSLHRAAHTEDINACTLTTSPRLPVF

Row | SMILES | outcome
38 | CS(=O)(=O)c1ccc(C(=O)C2C(=O)CCCC2=O)c([N+](=O)[O-])c1 | inactive
39 | COC(=O)c1c(C(F)F)nc(C(F)(F)F)c(C2=NCCS2)c1CC(C)C | inactive
40 | CCOC(=O)C(C)OC(=O)c1cc(Oc2ccc(C(F)(F)F)cc2Cl)ccc1[N+](=O)[O-] (centres undefined) | inactive
41 | CN=C=S | inactive
42 | CC1(C)C(C=C(Cl)Cl)C1C(=O)OC(C#N)c1cccc(Oc2ccccc2)c1 (centres undefined) | inactive
43 | COc1ccc(-c2ccccc2)cc1NNC(=O)OC(C)C | inactive
44 | CCCC(=NOCC)C1=C(O)CC(CC(C)SCC)CC1=O (centres undefined) | inactive
45 | CN/C(=N\[N+](=O)[O-])NCc1cnc(Cl)s1 | inactive
46 | COP(=S)(OC)SCn1nnc2ccccc2c1=O | inactive

Target: human Sirtuin 2 (SIRT2), SIRT2 (gene 22933) (UniProt Q8IXJ6)
Experiment: NVS_ENZ_hSIRT2: NovaScreen (NVS) Enzymatic Assay for human Sirtuin 2 (SIRT2) (AID 2283217)
Summary of the method: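 Cell-free recombinant human SIRT2, fluorescent substrate with product separated by electrophoretic mobility shift, 1 hr. Screened in duplicate at 25 uM; hits rerun singly in concentration-response up to 50 uM, relative to DMSO.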

Row | SMILES | AC50
47 | CCCCC(O)(Cn1cncn1)c1ccc(Cl)cc1Cl (centres undefined) | 15.9 µM (active)
48 | COP(=S)(OC)Oc1ccc([N+](=O)[O-])c(C)c1 | 12.1 µM (active)
49 | O=C1C2CC=CCC2C(=O)N1SC(Cl)(Cl)Cl (centres undefined) | 13 µM (active)

Target: human Sirtuin 3 (SIRT3), SIRT3 (gene 23410) (UniProt Q9NTG7)
Experiment: NVS_ENZ_hSIRT3: NovaScreen (NVS) Enzymatic Assay for human Sirtuin 3 (SIRT3) (AID 2283222)
Summary of the method: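 Cell-free enzyme assay with recombinant protein and fluorescent substrate, product separated by electrophoretic mobility shift; read 1 hour after dosing. Screened in duplicate at 25 uM, then singleton concentration-response up to 50 uM; loss of signal versus DMSO.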

Row | SMILES | outcome | AC50
50 | CCCCC(O)(Cn1cncn1)c1ccc(Cl)cc1Cl (centres undefined) | inactive | 
51 | CC1(C)C(C=C(Cl)Cl)C1C(=O)OC(C#N)c1cccc(Oc2ccccc2)c1 (centres undefined) | inactive | 
52 | O=C1C2CC=CCC2C(=O)N1SC(Cl)(Cl)Cl (centres undefined) |  | 39.5 µM (active)
53 | Clc1nc(Cl)nc(Nc2ccccc2Cl)n1 | inactive | 
54 | CCCCC(C#N)(Cn1cncn1)c1ccc(Cl)cc1 (centres undefined) |  | 10.4 µM (active)

Target: human Tropomyosin Receptor Kinase A (TRKA), NTRK1 (gene 4914) (UniProt P04629)
Experiment: NVS_ENZ_hTrkA: NovaScreen (NVS) Enzymatic Assay for human Tropomyosin Receptor Kinase A (TRKA) (AID 2283224)
Summary of the method: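 Recombinant human TrkA activity read after 1 h by fluorescence with electrophoretic mobility shift separating substrate and product. Primary screen in duplicate at 25 uM; actives were rerun in concentration-response up to 50 uM. Loss of signal versus DMSO.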

Row | SMILES | AC50 | outcome
55 | CCCCC(O)(Cn1cncn1)c1ccc(Cl)cc1Cl (centres undefined) | 21.9 µM (active) | 
56 | CC(C)Nc1nc(Cl)nc(NC(C)C)n1 |  | inactive
57 | COC(=O)N(C(=O)N1CO[C@@]2(C(=O)OC)Cc3cc(Cl)ccc3C2=N1)c1ccc(OC(F)(F)F)cc1 | 28.7 µM (active) | 
58 | Clc1nc(Cl)nc(Nc2ccccc2Cl)n1 | 7.05 µM (active) | 
59 | CCCCC(C#N)(Cn1cncn1)c1ccc(Cl)cc1 (centres undefined) | 19.5 µM (active) | 
